Compound activity: PubChem BioAssay, several laboratories
Hsp90 block – displaces geldanamycin probe from tumor Hsp90; NCI-N417 lysate Hsp90, Cy3B-geldanamycin FP displacement; P07900; actives 0.35% (n = 64,000); AID 429; inhibition, % at 30 µM;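 active = inhibition above 50%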;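 also: 0% = tracer plus lysate wells and 100% = tracer alone without lysate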
CatB inh – inhibitors of human cathepsin B. P07858. purified cathepsin B, fluorogenic substrate, fluorescence. inhibition, %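 (tested at 10 µM)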. actives 0.1% (n = 63,000); in the data active = inhibition above about 21%;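 also: 0% = enzyme with no compound and 100% = no enzyme blank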
CatB mix inh – inhibitors of human cathepsin B in compound mixtures; actives 0.06% (n = 62,000); inhibition, %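 (ten-compound pools at 5 µM per compound and 50 µM total)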; Purified cathepsin B, AMC dipeptide fluorescence; AID 488; in the data active = inhibition above about 22%, passing the limit was not always enough; inconclusive = no clear call, values can overlap the other calls;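 also: 0% = enzyme without compound and 100% = no enzyme blank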
CatL inh – blocks human cathepsin L protease activity; actives 0.17% (n = 58,000); inhibition, %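 (tested at 10 µM)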; purified cathepsin L, fluorogenic substrate, fluorescence; P07711; in the data active = inhibition above about 45%;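 also: 0% = enzyme with no compound and 100% = no enzyme blank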
Target sequence (P07711 114-288 limits assumed): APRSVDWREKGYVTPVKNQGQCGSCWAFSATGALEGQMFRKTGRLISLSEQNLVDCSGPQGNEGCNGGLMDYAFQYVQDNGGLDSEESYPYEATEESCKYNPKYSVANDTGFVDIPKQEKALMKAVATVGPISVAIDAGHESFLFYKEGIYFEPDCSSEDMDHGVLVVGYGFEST
Target sequence (P07711 292-333 limits assumed): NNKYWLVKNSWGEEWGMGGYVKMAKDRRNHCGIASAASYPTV
Htt clearance – mutant huntingtin protein clearance. HeLa Exon1htt(103Q)mCFP, aggregate imaging; zero = plate's median compound well. inhibition, % at 1.5 µM. actives 0.42% (n = 47,000);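 active = inhibition of aggregate fluorescence above about 70%, also judged a hit by eye on the cell image, limit read from the data, passing the limit was not always enough; inconclusive = no rule stated for this call; inactive = not judged a hit on image review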;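 also: cells exposed to compound for three days before fixation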
CatS block – blocks human cathepsin S protease activity; P25774; recombinant cathepsin S, AMC dipeptide fluorescence, pooled mixtures; inhibition, %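 (tested at 5 µM per compound within 10-compound mixtures)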; actives 0.06% (n = 62,000); AID 501; in the data active = inhibition above about 32%, passing the limit was not always enough; inconclusive = no clear call, values can overlap the other calls;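 also: 0% = enzyme without compound and 100% = blank without enzyme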
Target sequence (P25774 115-331 limits assumed): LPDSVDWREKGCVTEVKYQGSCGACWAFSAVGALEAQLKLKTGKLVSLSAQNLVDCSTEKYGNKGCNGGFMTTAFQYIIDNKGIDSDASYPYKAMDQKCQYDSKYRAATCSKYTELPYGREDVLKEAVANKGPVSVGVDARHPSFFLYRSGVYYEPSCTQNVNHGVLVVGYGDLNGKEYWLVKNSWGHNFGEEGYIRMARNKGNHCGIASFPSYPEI
Active calls of the source: *; ? = inconclusive; nt = no result given. Only some compounds are listed: those with a hit (about 0.71% of all), similar ones and a draw of the others.

SMILES | Hsp90 block | CatB inh | CatB mix inh | CatL inh | Htt clearance | CatS block
COc1nc(N2CCCCCC2)nc(N2CCCCCC2)n1 | 0 | 4 | 3 | 1 | -34 | -4
Nc1nc(SCC(=O)NCc2ccccc2)n[nH]1 | -4 | 0 | 8 | 0 | -11 | -9
CCC(=O)NC(Nc1ncc(C)s1)(C(=O)OC)C(F)(F)F (stereo not drawn) | nt | nt | nt | nt | 70* | nt
CCC(C)(C)NCCCCCNc1cc(OC)cc2cccnc12 | 0 | nt | nt | nt | nt | nt
COc1cccc(C(=O)Oc2cc(N)n(S(=O)(=O)c3ccc(C)cc3)n2)c1OC | -5 | 13 | 9 | 16 | 12 | 12
CCC1(O)CC2CN(CCc3c([nH]c4ccccc34)[C@@](C(=O)OC)(c3cc4c(cc3OC)N(C)C3[C@]45CCN4CC=C[C@@](CC)([C@@H](OC(C)=O)[C@]3(O)C(=O)OC)[C@H]45)C2)C1 (stereo partly drawn) | 0 | nt | nt | nt | nt | nt
Cc1ccc(CNC(=O)CSc2n[nH]c(N)n2)cc1 | 1 | 6 | 5 | 3 | 82* | -3
CCn1c2ccccc2c2cc(C3C(C#N)=C(N)Oc4n[nH]c(COC)c43)ccc21 (stereo not drawn) | -14 | 7 | 3 | 11 | ? | 9
CCCn1c2c(c(O)c(C(=O)NCCCN(CC)CC)c1=O)CCCC2 | nt | nt | nt | nt | 74* | nt
O=C(CSc1n[nH]c(-c2ccccc2)n1)c1ccc(O)c(O)c1 | 76* | -1 | 1 | 6 | nt | -2
Cc1ccc(C(C)C)c(OCc2nc(-c3nonc3N)no2)c1 | -3 | 22* | 8 | nt | 14 | -2
C=CC(=C)CC(NC)c1ccccc1 (stereo not drawn) | -4 | 3 | -1 | 53* | nt | -5
CC(=O)Oc1cc2oc(=O)cc(C)c2cc1OC(C)=O | 58* | -8 | -9 | nt | nt | -17
Cn1cc(C(=O)N2CCN(C(=O)c3ccco3)CC2)c2c3ccccc3n(C)c2c1=O | -1 | -4 | 6 | -9 | nt | -3
Nc1ccc2ncccc2c1N | 101* | 7 | nt | 79* | nt | nt
CCNC(=O)[C@H]1O[C@@H](n2cnc3c(N)nc(NCCc4ccc(CCC(=O)O)cc4)nc32)C(O)[C@H]1O (stereo partly drawn) | 4 | nt | nt | nt | nt | nt
COc1ccc(S(=O)(=O)N(CCc2ccccc2)CC(=O)O)cc1 | nt | nt | nt | nt | -9 | nt
Cc1noc(C(=O)Nc2ccc3c(c2)OCO3)c1Cl | 60* | 8 | 6 | 6 | 18 | 4
COc1ccc(OC)c(C(c2nnnn2C2CCCC2)N2CCc3ccccc3C2)c1 (stereo not drawn) | -4 | 0 | 5 | 10 | 73* | 11
NC(=S)NCCCC(N)C(=O)O (stereo not drawn) | -1 | nt | nt | nt | nt | nt
COC(=O)c1ccc2c(c1)NC(=O)C(N1CCCC1)S2 (stereo not drawn) | -6 | 6 | 2 | 63* | -23 | 5
CCSCCOC(=O)C1=C(C)NC(=O)NC1c1ccccc1 (stereo not drawn) | 88* | -2 | 4 | nt | nt | 1
COC(=O)c1ccc2c(c1)NC(=O)C(N1CCCCC1)S2 (stereo not drawn) | -3 | 3 | 2 | 22 | 20 | 0
NC(=O)C1CCN(Cc2nc3ccccc3c(=O)[nH]2)CC1 | nt | nt | nt | nt | -222 | nt
O=C(CCCn1c(=S)[nH]c2ccccc2c1=O)N1CCCCC1 | -1 | 2 | 3 | 11 | 73* | 14
SMILES | Hsp90 block | CatB inh | CatB mix inh | CatL inh | Htt clearance | CatS block
COC(=O)c1c(-c2cc(OC)c(OC)c(OC)c2)c2ccc(OCc3ccccn3)cc2c(=O)n1-c1ccc(N)cc1 | 0 | nt | nt | nt | nt | nt
O=c1[nH]c(CN2CCN(CCO)CC2)nc2ccccc12 | -1 | nt | nt | nt | 77* | nt
CCN1CCc2c(sc(N)c2C#N)C1 | -51 | -5 | -1 | -19 | -33 | -10
O=C1CCCC2=C1C(c1ccsc1)CC(=O)N2c1ccccc1 (stereo not drawn) | -4 | -1 | 1 | 0 | 23 | 0
CCC(=O)c1cn(CC(=O)NCc2cccnc2)c2ccccc12 | -3 | 4 | -1 | 12 | -30 | 6
O=C(/C=C/c1ccc(O)c(O)c1)OCCc1ccccc1 | 90* | nt | nt | nt | nt | nt
CC(=O)Oc1cc(OC(C)=O)c2c(C)cc(=O)oc2c1 | 3 | 4 | 0 | -63 | 3 | -22
Cn1cccc1C(C(=O)NC1CCCCC1)N(C(=O)Cc1cccs1)c1ccc2c(c1)OCCO2 (stereo not drawn) | 0 | 4 | 4 | nt | nt | -2
CCCCCCCCCCCCCCCCOCC(COCC(F)(F)F)OP(=O)(O)OCO (stereo not drawn) | -3 | nt | nt | nt | nt | nt
COC(=O)C1=C(C)N(c2cccc3ccccc23)C(=O)C1 | 51* | 2 | -7 | 5 | 36 | 0
O=C(Oc1oc(-c2ccco2)nc1C=Nc1ccccc1)c1ccco1 | -4 | 22* | 11 | 18 | -22 | 2
CC1CCCCN1Cc1nc2c(c(=O)n(C)c(=O)n2C)n1Cc1cccc2ccccc12 (stereo not drawn) | 0 | 5 | 3 | 4 | nt | 8
COc1cc(NCCCC(C)=NO)c2nccc(Cl)c2c1 | 1 | nt | nt | nt | nt | nt
Nc1cc(OC(=O)c2cccs2)nn1S(=O)(=O)c1ccc(F)cc1 | 2 | 56* | 55* | -3 | -33 | -2
CCC(CC)NCCCNc1cc(OC)cc2cccnc12 | 10 | nt | nt | nt | nt | nt
O=C(Nc1ccc(S(=O)(=O)Nc2cnc3ccccc3n2)cc1)c1ccc(Br)o1 | -6 | 1 | 3 | 6 | 15 | 1
CC(C)c1nnc(NC(=O)Cn2nc(-c3ccc4c(c3)OCCO4)ccc2=O)s1 | -1 | -2 | 5 | -7 | 41 | -1
CCn1cc(C(=O)O)c(=O)c2ccc(Cc3ccccc3)nc21 | -6 | nt | nt | nt | nt | nt
CCOc1ccc2ccccc2c1CNCCN1CCOCC1 | -3 | 0 | -2 | -1 | 70* | 5
O=C1CC(c2ccco2)Cc2nc(N3CCc4ccccc4C3)ncc21 (stereo not drawn) | -5 | 21* | 4 | 14 | -99 | -6
COc1cc(NC(C)CCCNC(C)C)c2ncccc2c1OC (stereo not drawn) | 36 | nt | nt | nt | nt | nt
Cc1c(NC(=O)c2ccccc2)c(=O)n(-c2ccccc2)n1C | nt | nt | nt | nt | 78* | nt
CNC(=O)OCc1cnc2ccc(OC)cc2c1COC(=O)NC | -2 | nt | nt | nt | nt | nt
CN(C)CCCOC(=O)c1ccccc1Cl | nt | nt | nt | nt | 73* | nt
COc1ccc(C(=O)c2no[n+]([O-])c2C(=O)c2ccc(OC)cc2)cc1 | -5 | 31* | 37* | 28 | -26 | 8
COc1ccc(S(=O)(=O)Nc2ccc3c(c2)OCO3)cc1OC | 51* | -6 | 5 | 16 | nt | 3
CC(C)CCNc1nc2c(c(=O)n(Cc3cccc(F)c3)c(=O)n2C)n1C | 1 | -1 | -3 | 0 | -16 | -8
Cc1nnc(Sc2nc3c(c(=O)[nH]c(=O)n3C)n2Cc2ccccc2Cl)s1 | -2 | 1 | 0 | -9 | nt | 1
COc1ccc(CCNC(=O)C(=O)N2CCCCC2)cc1OC | nt | nt | nt | nt | 52 | nt
Cc1noc(/C=C/N(C)C)c1S(=O)(=O)N1CCN(c2ccccc2)CC1 | -1 | 2 | 0 | 53* | nt | -3
